# Measured values taken from PubChem BioAssay (Tox21).
# Unmarked numbers belong to inactive results. Results filed as inconclusive are left out. Where a call stands in place of a potency, no number is given. Active and inactive are the calls of the source. Unless noted, the call rests on the fitted dose curve.
# What was measured:
# [1] = Nuclear factor erythroid 2-related factor 2/antioxidant responsive element (Nrf2/ARE) small molecule agonists: qHTS cell viability counter screen in human keratinocytes (AID 1919968; active means well fitted curve in the direction sought with a large enough effect in the repeat runs; an effect the other way counts as inactive or inconclusive; further: nearly all actives have a fitted effect of over 55% in size)
# How it was run: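 Measured as CellTiter-Fluor fluorescence, this readout tracks cytotoxicity in the same wells as the ARE-luciferase screen. HaCaT reporter cells (1,500/well) received compounds after a 5 h pre-incubation and were exposed for 23 h.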
# [2] = Nuclear factor erythroid 2-related factor 2/antioxidant responsive element (Nrf2/ARE) small molecule agonists: luciferase reporter gene qHTS assay in human keratinocytes (AID 1919969); further: nearly all actives have a fitted effect of over 35% in size
# [3] = target: Gonadotropin-releasing hormone receptor (Homo sapiens) (UniProt P30968); test: Human gonadotropin-releasing hormone receptor (GnRHR) small molecule agonists, calcium flux assay in GnRHR-HEK293 cells (AID 1920063); further: nearly all actives have a fitted effect of over 35% in size
# Chain of Gonadotropin-releasing hormone receptor (Homo sapiens) (P30968 whole entry, looked up): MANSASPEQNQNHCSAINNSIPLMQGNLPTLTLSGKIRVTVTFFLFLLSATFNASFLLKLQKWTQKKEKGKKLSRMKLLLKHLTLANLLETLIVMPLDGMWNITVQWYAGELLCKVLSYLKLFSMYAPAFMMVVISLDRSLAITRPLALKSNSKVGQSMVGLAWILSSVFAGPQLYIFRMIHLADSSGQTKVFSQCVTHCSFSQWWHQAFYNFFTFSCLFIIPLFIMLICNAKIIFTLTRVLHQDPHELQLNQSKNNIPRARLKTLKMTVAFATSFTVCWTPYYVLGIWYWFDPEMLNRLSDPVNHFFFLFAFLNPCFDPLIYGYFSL
# How it was run: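 Fluorescence kinetics (480 nm excitation, 540 nm emission; 3 min, 1 s steps) report calcium mobilisation in human GnRHR-HEK293 cells in agonist mode. Dye incubation: 1 h, 37 C.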
# [4] = target: KiSS-1 receptor (Homo sapiens) (UniProt Q969F8); test: Human kisspeptin (KISS1R) small molecule agonists, calcium flux assay in KISS1R-HEK293 cells (AID 1920064; active means well fitted curve in the direction sought with a large enough effect in the repeat runs; an effect the other way counts as inactive or inconclusive)
# Chain of KiSS-1 receptor (Homo sapiens) (Q969F8 whole entry, looked up): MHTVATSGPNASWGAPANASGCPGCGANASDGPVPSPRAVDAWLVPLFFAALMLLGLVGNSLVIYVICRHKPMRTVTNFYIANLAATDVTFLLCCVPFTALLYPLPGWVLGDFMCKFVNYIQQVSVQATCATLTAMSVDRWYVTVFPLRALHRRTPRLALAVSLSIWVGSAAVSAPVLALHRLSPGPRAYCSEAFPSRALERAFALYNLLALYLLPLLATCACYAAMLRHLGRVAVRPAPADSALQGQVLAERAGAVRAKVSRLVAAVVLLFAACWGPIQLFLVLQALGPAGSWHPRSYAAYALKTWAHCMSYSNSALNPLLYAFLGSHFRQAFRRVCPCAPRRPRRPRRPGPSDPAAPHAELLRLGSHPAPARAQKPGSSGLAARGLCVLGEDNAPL
# How it was run: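 Measures KISS1R agonism through calcium-sensitive dye fluorescence in stably transfected HEK293 cells, read for 3 min after pin-tool compound delivery; 15-point titrations in triplicate.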
# [5] = G protein-coupled receptor (GPCR) small molecule agonists, calcium flux assay: HEK293 wild type cell line counter screen (AID 1920065)
# How it was run: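 Readout: fluorescence at 480 nm excitation/540 nm emission, sampled at 1 s intervals for 3 min. Cells had been cultured 18 h, then dye-loaded 1 h at 37 C before compound or ATP addition.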
# [6] = p53 small molecule agonists, cell-based qHTS assay with human liver microsomes (AID 1963577);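 further: p53 response element beta-lactamase reporter cells with liver microsomes plus NADPH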
# How it was run: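 16 h, 37 C exposure of p53RE-bla cells to compounds with human liver microsomes and NADPH (0.5 mg/mL final each); detection via LiveBLAzer mixture, 2 h dark at room temperature.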
# [7] = p53 small molecule agonists, cell-based qHTS assay with rat liver microsomes (AID 1963578)
# How it was run: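 With rat liver microsomes and NADPH present (0.5 mg/mL final each), p53RE-bla cells are treated with compound for 16 h at 37 C. LiveBLAzer detection mixture is then applied for 2 h at room temperature in the dark.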
# [8] = p53 small molecule agonists, cell-based qHTS assay with human liver microsomes: qHTS cell viability counter screen (AID 1963579); further: nearly all actives have a fitted effect of over 45% in size
# How it was run: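 In this multiplexed counter screen, the reporter plates were subsequently treated with CellTiter-Glo so that cell viability, reflected by luminescence, could be recorded for p53RE-bla cells dosed 16 h with compounds under microsomal activation (HLM and NADPH).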
# [9] = p53 small molecule agonists, cell-based qHTS assay with rat liver microsomes: qHTS cell viability counter screen (AID 1963580); further: nearly all actives have a fitted effect of over 45% in size
# How it was run: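 In HCT-116 cells carrying a p53 response element-bla reporter, compounds were metabolically activated in situ by rat liver microsomes with NADPH over 16 h. Cell ATP content then served as the cytotoxicity measure.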
# [10] = p53 small molecule agonists, cell-based qHTS assay: qHTS cell viability counter screen (AID 1963581); further: nearly all actives have a fitted effect of over 45% in size
# How it was run: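 In the same plates used for the p53 bla reporter, HCT-116 cells given compounds for 16 h at 37 C received CellTiter-Glo; luminescence was recorded 30 min later at room temperature.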
# [11] = p53 small molecule agonists, cell-based qHTS assay (AID 1963582; active means well fitted activation curve with a large enough effect in the signal ratio in the repeat runs, not every such curve was filed as active; the % refers to the signal ratio)
# How it was run: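 Compounds are pin-transferred in DMSO onto p53RE-bla cells and incubated 16 h at 37 C. The B/G FRET beta-lactamase substrate is then applied for 2 h at RT and fluorescence recorded.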
# [12] = target: 5-hydroxytryptamine receptor 2A (Homo sapiens) (UniProt P28223); test: 5-hydroxytryptamine receptor 2A (HTR2A) small molecule antagonists, cell-based qHTS assay (AID 1963586); further: nearly all actives have a fitted effect of over 45% in size
# Chain of 5-hydroxytryptamine receptor 2A (Homo sapiens) (P28223 whole entry, looked up): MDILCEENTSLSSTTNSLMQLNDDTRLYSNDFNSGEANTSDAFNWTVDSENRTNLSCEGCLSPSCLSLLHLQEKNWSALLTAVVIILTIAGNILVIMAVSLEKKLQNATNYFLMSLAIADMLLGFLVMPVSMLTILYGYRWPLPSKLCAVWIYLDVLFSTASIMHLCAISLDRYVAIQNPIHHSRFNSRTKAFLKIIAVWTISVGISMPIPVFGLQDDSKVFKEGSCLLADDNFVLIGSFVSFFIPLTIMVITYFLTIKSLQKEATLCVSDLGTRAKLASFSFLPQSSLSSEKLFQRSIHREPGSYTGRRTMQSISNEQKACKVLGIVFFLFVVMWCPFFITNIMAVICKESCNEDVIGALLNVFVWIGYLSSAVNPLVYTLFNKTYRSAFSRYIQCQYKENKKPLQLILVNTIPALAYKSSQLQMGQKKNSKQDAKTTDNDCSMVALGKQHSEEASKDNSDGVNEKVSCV
# How it was run: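 Antagonist-mode intracellular calcium assay: DOI (4 nM) added after 5 min compound pre-incubation at room temperature to dye-loaded HTR2A-CHO cells. Fluorescence followed for 3 min, sampled every second.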
# [13] = target: 5-hydroxytryptamine receptor 2A (Homo sapiens) (UniProt P28223); test: 5-hydroxytryptamine receptor 2A (HTR2A) small molecule agonists, cell-based qHTS assay (AID 1963587); further: nearly all actives have a fitted effect of over 30% in size; further: potency means the concentration at half of the fitted maximal effect
# How it was run: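 HTR2A-CHO cells, plated 18 h at 37 C/5% CO2, dye-loaded 1 h at 37 C; compounds in DMSO added by pin tool (agonist mode). Intracellular calcium flux read as kinetic fluorescence on FDSS over 2 min at 1 s intervals.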
# [14] = target: Muscarinic acetylcholine receptor M1 (Homo sapiens) (UniProt P11229); test: Cholinergic receptor muscarinic 1 (CHRM1) small molecule antagonists, cell-based qHTS assay (AID 1963588); further: nearly all actives have a fitted effect of over 40% in size
# Chain of Muscarinic acetylcholine receptor M1 (Homo sapiens) (P11229 whole entry, looked up): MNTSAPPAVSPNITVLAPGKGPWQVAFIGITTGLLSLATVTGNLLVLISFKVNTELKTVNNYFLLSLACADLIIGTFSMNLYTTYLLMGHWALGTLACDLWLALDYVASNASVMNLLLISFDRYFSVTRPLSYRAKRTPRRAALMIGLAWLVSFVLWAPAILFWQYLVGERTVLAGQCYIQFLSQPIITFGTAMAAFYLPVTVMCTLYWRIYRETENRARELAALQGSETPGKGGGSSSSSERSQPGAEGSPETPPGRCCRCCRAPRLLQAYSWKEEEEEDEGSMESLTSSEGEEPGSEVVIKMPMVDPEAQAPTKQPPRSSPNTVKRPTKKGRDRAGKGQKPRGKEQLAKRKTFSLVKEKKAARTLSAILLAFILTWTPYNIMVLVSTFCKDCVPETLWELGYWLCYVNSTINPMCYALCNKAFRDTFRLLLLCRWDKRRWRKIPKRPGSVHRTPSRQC
# How it was run: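 CHRM1-CHO calcium-flux assay, antagonist mode. Cells were seeded 18 h, dye-loaded 1 h at 37 C and given compound for 5 min at RT, then acetylcholine was added at 50nM. FDSS fluorescence was read 3 min; 15 concentrations, three runs.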
# [15] = target: Muscarinic acetylcholine receptor M1 (Homo sapiens) (UniProt P11229); test: Cholinergic receptor muscarinic 1 (CHRM1) small molecule agonists, cell-based qHTS assay (AID 1963589); further: nearly all actives have a fitted effect of over 35% in size
# How it was run: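 Each compound was tested at 15 concentrations across three independent runs on dye-loaded CHO cells stably expressing human CHRM1, reading intracellular calcium fluorescence kinetically at 1 sec intervals.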
# [16] = cAMP Responsive Elements (CRE) small molecule agonists, cell-based qHTS assay (AID 1963590)
# How it was run: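 Cell line: CRE-bla HEK 293T; medium DMEM/10% dialyzed FBS/0.1 mM NEAA/1 mM pyruvate/25 mM HEPES; 3 h compound exposure; beta-lactamase FRET readout after 2 h substrate loading at RT.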
# [17] = cAMP Responsive Elements (CRE) small molecule antagonists, cell-based qHTS assay (AID 1963591; active means well fitted inhibition curve with a large enough effect in the signal ratio in the repeat runs, not every such curve was filed as active; the % refers to the signal ratio)
# How it was run: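 Inhibition of NKH477-driven (0.25 uM final) CRE-beta-lactamase signal in HEK293T cells, 3 h compound exposure at 37 °C, detected by FRET substrate fluorescence.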
# [18] = target: Beta-2 adrenergic receptor (Homo sapiens) (UniProt P07550); test: Adrenergic beta2 receptor (ADRB2) small molecule antagonists, cell-based qHTS assay (AID 1963592); further: series mostly up to about 92 µM; nearly all actives have a fitted effect of over 50% in size
# Chain of Beta-2 adrenergic receptor (Homo sapiens) (P07550 whole entry, looked up): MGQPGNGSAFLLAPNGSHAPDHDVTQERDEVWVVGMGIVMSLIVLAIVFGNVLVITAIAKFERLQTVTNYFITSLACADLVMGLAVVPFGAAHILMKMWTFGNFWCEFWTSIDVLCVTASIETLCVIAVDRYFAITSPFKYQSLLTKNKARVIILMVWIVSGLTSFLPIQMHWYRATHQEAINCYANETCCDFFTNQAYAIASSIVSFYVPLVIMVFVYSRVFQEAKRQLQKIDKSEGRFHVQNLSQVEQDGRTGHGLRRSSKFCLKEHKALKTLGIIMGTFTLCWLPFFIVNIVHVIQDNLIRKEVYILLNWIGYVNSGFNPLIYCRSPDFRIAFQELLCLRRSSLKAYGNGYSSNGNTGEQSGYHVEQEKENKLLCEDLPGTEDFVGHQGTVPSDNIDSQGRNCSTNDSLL
# How it was run: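 Cells (CHO, stable ADRB2 overexpression) incubated 18-20hr at 37C; compounds added from DMSO; agonist mix (1nM isoproterenol, 100uM IBMX, 25uM Ro-20-1724) added; 0.5hr RT; d2-cAMP and anti-cAMP-cryptate added; 1hr RT; 665/615 nm read.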
# [19] = target: D(2) dopamine receptor (Homo sapiens) (UniProt P14416); test: Dopamine D2 receptor (DRD2) small molecule agonists, cell-based qHTS assay (AID 1963594); further: nearly all actives have a fitted effect of over 35% in size
# Chain of D(2) dopamine receptor (Homo sapiens) (P14416 whole entry, looked up): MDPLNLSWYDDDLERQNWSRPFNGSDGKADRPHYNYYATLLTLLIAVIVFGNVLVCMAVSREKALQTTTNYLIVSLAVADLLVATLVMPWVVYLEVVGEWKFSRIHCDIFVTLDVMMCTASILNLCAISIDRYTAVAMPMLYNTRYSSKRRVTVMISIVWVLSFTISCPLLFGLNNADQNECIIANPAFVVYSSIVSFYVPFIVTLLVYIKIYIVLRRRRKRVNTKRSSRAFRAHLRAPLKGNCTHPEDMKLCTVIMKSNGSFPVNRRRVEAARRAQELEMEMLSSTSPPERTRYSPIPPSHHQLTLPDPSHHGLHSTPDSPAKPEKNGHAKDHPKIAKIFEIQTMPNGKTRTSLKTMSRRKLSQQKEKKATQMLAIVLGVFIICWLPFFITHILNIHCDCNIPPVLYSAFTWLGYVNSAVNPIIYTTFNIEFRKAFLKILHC
# How it was run: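 HEK293 cells stably expressing DRD2 were cultured 24 h at 37 C, then given Ro20-1724 (0.1 mM final) and compounds for 10 min at room temperature. NKH477 (200nM) was then added for 30 min. cAMP was read by HTRF.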
# [20] = target: D(2) dopamine receptor (Homo sapiens) (UniProt P14416); test: Dopamine D2 receptor (DRD2) small molecule antagonists, cell-based qHTS assay (AID 1963595; active means well fitted inhibition curve with a large enough effect in the signal ratio in the repeat runs, with a control signal flat; the % refers to the signal ratio)
# How it was run: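 Readout: HTRF cAMP, cAMP-d2 competing with cellular cAMP for anti-cAMP cryptate, read after 1 h. Cells: DRD2-HEK293. Conditions: 0.1 mM Ro20-1724, 12 nM quinpirole, 200 nM NKH477, 30 min RT.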
structure (smiles),measurement,setting,value
CN1C(=O)CC(c2ccccc2)C1=O (centres undefined),Potency,[1],inactive
same,Potency,[2],inactive
same,Potency,[3],inactive
same,outcome,[4],inactive
same,outcome,[5],inactive
same,Potency,[6],inactive
same,Potency,[7],inactive
same,Potency,[8],inactive
same,Potency,[9],inactive
same,Potency,[10],inactive
same,Potency,[11],inactive
same,Potency,[12],inactive
same,Potency,[13],inactive
same,Potency,[14],inactive
same,Potency,[15],inactive
same,Potency,[16],inactive
same,Potency,[17],inactive
same,Potency,[18],inactive
same,Potency,[19],inactive
same,Potency,[20],inactive
Cc1ccc(O)cn1,Potency,[1],inactive
same,Potency,[2],inactive
same,Potency,[3],inactive
same,outcome,[4],inactive
same,outcome,[5],inactive
same,Potency,[6],inactive
same,Potency,[7],inactive
same,Potency,[8],inactive
same,Potency,[9],inactive
same,Potency,[10],inactive
same,Potency,[11],inactive
same,Potency,[12],inactive
same,Potency,[13],inactive
same,Potency,[14],inactive
same,Potency,[15],inactive
same,Potency,[16],inactive
same,Potency,[17],inactive
same,Potency,[18],inactive
same,Potency,[19],inactive
same,Potency,[20],inactive
CCCCCCOC(=O)CCCCC,Potency,[1],inactive
same,Potency,[2],inactive
same,Potency,[3],inactive
same,outcome,[4],inactive
same,outcome,[5],inactive
same,Potency,[6],inactive
same,Potency,[7],inactive
same,Potency,[8],inactive
same,Potency,[9],inactive
same,Potency,[10],inactive
same,Potency,[11],inactive
same,Potency,[12],inactive
same,Potency,[13],inactive
same,Potency,[14],inactive
same,Potency,[15],inactive
same,Potency,[16],inactive
same,Potency,[17],inactive
same,Potency,[18],inactive
same,Potency,[19],inactive
same,Potency,[20],inactive
CCCCCCCCCCCCCCN(C)C,"activity change, negative = cytotoxicity",[1],2.19% [at 19 µM]
same,"activity, positive = activation",[2],2.64% [at 19 µM]
same,activity change,[3],"-0.071% [at 11.8 µM, stronger effect = higher value]"
same,activation,[4],2.68% [at 15.8 µM]
same,activation,[5],-0.129% [at 11.8 µM]
same,activation,[6],-0.299% [at 13.5 µM]
same,activation,[7],-1.12% [at 13.6 µM]
same,"activity change, negative = cytotoxicity",[8],6.35% [at 13.5 µM]
same,"activity change, negative = cytotoxicity",[9],-0.358% [at 13.5 µM]
same,"activity change, negative = cytotoxicity",[10],1.73% [at 13.5 µM]
same,activation,[11],-0.74% [at 13.5 µM]
same,"activity, negative = inhibition",[12],2.96% [at 12.7 µM]
same,activation,[13],12% [at 15.9 µM]
same,"activity, negative = inhibition",[14],5.47% [at 12.6 µM]
same,activation,[15],0.401% [at 15.8 µM]
same,activation,[16],-0.847% [at 19 µM]
same,"activity change, negative = inhibition",[17],-9.63% [at 18.9 µM]
same,"activity change, negative = inhibition",[18],-1.54% [at 19 µM]
same,activation,[19],0.215% [at 19 µM]
NC(=O)c1ncn([C@@H]2O[C@H](CO)[C@@H](O)[C@H]2O)c1N,Potency,[1],inactive
same,Potency,[2],inactive
same,Potency,[3],inactive
same,outcome,[4],inactive
same,outcome,[5],inactive
same,Potency,[6],inactive
same,Potency,[7],inactive
same,Potency,[8],inactive
same,Potency,[9],inactive
same,Potency,[10],inactive
same,Potency,[11],inactive
same,Potency,[12],inactive
same,Potency,[13],inactive
same,Potency,[14],inactive
same,Potency,[15],inactive
same,Potency,[16],inactive
same,Potency,[17],inactive
same,Potency,[18],inactive
same,Potency,[19],inactive
same,Potency,[20],inactive
COC(=O)c1cccc(Cl)c1,Potency,[1],inactive
same,Potency,[2],inactive
same,Potency,[3],inactive
same,outcome,[4],inactive
same,outcome,[5],inactive
same,Potency,[6],inactive
same,Potency,[7],inactive
same,Potency,[8],inactive
same,Potency,[9],inactive
same,Potency,[10],inactive
same,Potency,[11],inactive
same,Potency,[12],inactive
same,Potency,[13],21.6 µM (active)
same,Potency,[14],inactive
same,Potency,[15],inactive
same,Potency,[16],inactive
same,Potency,[17],inactive
same,Potency,[18],inactive
same,Potency,[19],inactive
same,Potency,[20],inactive
